# Screening data (PubChem)
# This is a sample that favours compounds with a hit; in the whole collection about 19% have one here.
# KB-V1 MDR tox: KB-V1 MDR subline cytotoxicity; KB-V1 MDR cells viability, CellTiter-Glo, 72 h; Potency, µM (doses to about 46.1 µM), actives largely listed as cytotoxic; hit rate 3.4% among 400,000; also: nearly all actives have a fitted effect of over 60% in size
#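 Drug-selected KB-V1 cells, grown in DMEM lacking phenol red with 10% FBS, receive compound titrations; after three days at 37 degrees C, surviving cell ATP is quantified by CellTiter-Glo luminescence and responses normalized and curve-fitted.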
# TDP1 cell noCPT: qHTS for Inhibitors of human tyrosyl-DNA phosphodiesterase 1 (TDP1): qHTS in cells in absence of CPT. DT40 Tdp1-/- hTDP1 cells, no CPT, ATP luminescence, 48 h. Potency, µM (series often up to 46.2 µM), without a hit: at the top dose activity change, negative = growth inhibition, usual class: inhibitors. hit rate 15% among 420,000. AID 686978, 2013; also: nearly all actives have a fitted effect of over 55% in size
#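 No-CPT arm: Tdp1-/-;hTDP1 DT40 cells (400/well) plus compounds, incubated ≥48 hr at 37 °C. Readout CellTiter-Glo luminescence.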
# KB-3-1 cytotox: kills parental KB-3-1 adenocarcinoma cells | KB-3-1 viability, CellTiter-Glo ATP luminescence, 72 h | hit rate 1.4% among 400,000 | Potency, µM (doses to about 46.1 µM), hits mostly cytotoxic; also: nearly all actives have a fitted effect of over 60% in size
#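 Cytotoxicity measured as CellTiter-Glo luminescence after 72 h at 37 C. Compound titrations were pinned onto drug-naive KB-3-1 parental adenocarcinoma cells grown in DMEM with 10% FBS, and normalized data fitted to concentration-response curves.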
# HT1080-NT tox: kills 2HG-producing HT-1080-NT fibrosarcoma cells | HT-1080-NT fibrosarcoma viability, CellTiter-Glo ATP luminescence, 48 h | Potency, µM (highest dose often 46.1 µM), inactives show at the highest dose activity, negative = less viability, actives largely listed as cytotoxic | hit rate 1.6% among 360,000 | AID 686970;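 also: NT is the 2HG producing partner of a matched IDH1 knockdown line; 0% = DMSO-treated cells and -100% = media-only wells without cells; nearly all actives have a fitted effect of over 55% in size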
#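 Read-out is CellTiter-Glo luminescence after 10 minutes at room temperature, following 48 hours' compound treatment of HT-1080-NT cells (750 cells/well, RPMI, 5% FBS, 37 degrees C).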
# HT1080 IDH1KD tx: HT-1080 IDH1 knockdown cell toxicity (counter line) | HT-1080 IDH1 knockdown viability, ATP luminescence, 48 h | Potency, µM (doses to about 46.1 µM), for inactives: at the top dose activity, negative = toxicity, usual class: cytotoxic | hit rate 2% among 360,000;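 also: 0% = DMSO wells and -100% = cell-free medium wells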
#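 Luminescent ATP read-out (CellTiter-Glo, 10 min at room temperature) after 48 h compound exposure at 37 °C gave viability of IDH1-knockdown HT-1080 cells. Activity was normalised to DMSO and cell-free wells, then fitted as concentration-response curves.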
# DT40 TDP1 CPT: growth inhibition of DT40 Tdp1-/-;hTDP1 cells with camptothecin (screen for TDP1 inhibitors); chicken DT40 Tdp1-/-;hTDP1 cells + 20 nM CPT, ATP luminescence, 48 h; Potency, µM (titrated, usually from 46.2 µM), without a hit: top-dose activity change, negative = growth inhibition, usual class: inhibitors; hit rate 12% among 420,000; AID 686979; also: nearly all actives have a fitted effect of over 55% in size
#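 Chicken DT40 Tdp1-/- cells stably complemented with human TDP1 were seeded at 400 cells/well in medium containing 20 nM camptothecin, exposed to pin-transferred compounds, and grown at 37 °C for at least 48 hr. Viability was read as ATP luminescence.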
# The depositor's hits bear a star; i = inactive; ? = inconclusive; nt = not tested or not shown; [ ] = dose if it differs, or a comment. Calls follow the shape of the dose curve; as a rule, active = well fitted curve in the direction sought with a large enough effect; inconclusive = small, poorly fitted or top-dose-only effect, or another doubt; inactive = no such curve, though single readings can be large; an effect the other way counts as inactive or inconclusive. Unless noted, % is scaled to controls: 0 for no effect and ±100 for the full control effect; potency is read from the fitted curve at half-maximal effect.
SMILES,KB-V1 MDR tox,TDP1 cell noCPT,KB-3-1 cytotox,HT1080-NT tox,HT1080 IDH1KD tx,DT40 TDP1 CPT
COc1ccc2c(c1)c1c(c(=O)n(-c3ccccc3C)c(=O)n1CC(=O)Nc1c(C)cccc1C)n2C,i,9.2µM*,i,nt,nt,7.3µM*
O=C1C=CC(=NN=C(c2ccccc2)c2ccccc2)C=C1,i,-27%,i,?,?,?
CCOc1ccc(CN2CCC(n3nccc3NC(=O)c3ccccc3OC)CC2)cc1,i,?,i,-5%,1%,16µM*
Cc1ccc(-c2cn3c(n2)sc2cc(C(=O)NC4CCCCCC4)ccc23)cc1,i,16µM*,i,nt,nt,10µM*
CCn1cnnc1SCC(=O)NCC1COc2ccccc2O1 (centres undefined),i,1.8µM*,i,3%,10%,-2%
CC1CC(C)CN(S(=O)(=O)c2ccc(NC(=O)CN3CCCCCC3)cc2)C1 (centres undefined),?,21µM*,i,-2%,-1%,16µM*
CC(OC(=O)c1cccc(S(=O)(=O)N2CCOCC2)c1)C(=O)NC1CCCCC1C (centres undefined),i,1%,i,4%,1%,-17%
CCN1CCN(C(c2ccccc2)c2nnnn2C(C)(C)C)CC1 (centres undefined),i,2%,i,14%,11%,-4%
COc1ccc(/C=C/c2nc(N)nc(-c3ccccc3O)n2)cc1OC,i,?,i,-13%,-20%,?
CCc1c(C2(O)CCCCC2)[nH]c2cnccc12,i,18µM*,i,0%,-2%,?
Cc1ccccc1-c1nnc(CN2CCN(c3cccc(C)c3C)CC2)o1,i,-26%,i,nt,nt,-20%
O=C(NNC(=O)c1cc(S(=O)(=O)N2CCOCC2)ccc1Cl)c1ccc(F)cc1,i,-20%,i,-1%,1%,-28%
Fc1cccc(Cc2c(-c3cccc(Br)c3)nc3ccc(Br)cn23)c1,i,?,i,-26%,-22%,-29%
COc1cccc(C2=N/C(=C\N(C)C)C(=O)O2)c1,i,23µM*,i,15%,13%,?
Cc1cc(C)c2c(n1)nn1c(C)c(CCC(=O)Nc3ccc(C)c(Cl)c3)c(C)nc21,nt,?,nt,nt,nt,-14%
CC(=O)c1ccccc1NC(=O)c1ccc(OCc2c(C)noc2C)cc1,i,18µM*,i,-9%,-3%,?
Cc1cc(=O)[nH]c(SCC(=O)N2CCN(C(c3ccccc3)c3ccccc3)CC2)n1,i,?,i,-2%,1%,18µM*
COc1ccc(NS(=O)(=O)c2ccc(N/N=C(\C)c3ccncc3)c([N+](=O)[O-])c2)cc1,i,7.3µM*,?,-22%,?,12µM*
Cc1ccc(C)c(NC(=O)Cn2c(=O)n(Cc3ccccc3)c(=O)c3oc4ccccc4c32)c1,i,5.8µM*,i,nt,nt,4.6µM*
CCCCCCCCN1[C@@H](CC(C)=O)c2ccc(/C=C/C(C)=O)cc2S1(=O)=O,?,5.6µM*,?,nt,nt,4µM*
CCN1CCN(CCC(=O)Nc2cc(OC)ccc2OC)CC1,i,4%,i,9%,1%,-5%
Cc1cccc(C(=O)N2CCC(=O)N([C@H](COCc3ccc(Cl)cc3)Cc3ccccc3)CC2)c1,i,?,?,?,?,?
COc1ccccc1N1CCN(C(=O)c2cc(-c3ccccc3O)on2)CC1,i,18µM*,?,8%,5%,21µM*
Cc1ccc(S(=O)(=O)/N=C(\N)Nc2nc(C)c3ccccc3n2)cc1,9.2µM*,-2%,i,1%,9%,-1%
COc1ccc(Cl)c(-c2cc(C(=O)Nc3ccccc3)[nH]n2)c1,i,16µM*,i,?,-20%,23µM*
SMILES,KB-V1 MDR tox,TDP1 cell noCPT,KB-3-1 cytotox,HT1080-NT tox,HT1080 IDH1KD tx,DT40 TDP1 CPT
CCCCSc1nc(C)cc(C)c1S(=O)(=O)c1ccccc1C,i,?,?,-1%,-8%,18µM*
c1ccc(-c2cccc(N3CCC4(CCNCC4)CC3)c2)cc1,nt,8.2µM*,nt,nt,nt,9.2µM*
COC(=O)c1cc(OC)c(OC)cc1NC(=S)NC(=O)c1ccco1,i,10µM*,i,-9%,?,21µM*
Cn1c(=O)c2c(nc(CCc3ccccc3)n2C)n(C)c1=O,i,-19%,i,29%,5%,-27%
Cc1nn2c(SCC(=O)c3cccs3)cc(C(C)(C)C)nc2c1-c1ccccc1,i,?,?,-24%,-22%,?
COC(=O)C1CCN(Cc2ccc3c(c2)CN(C(=O)c2ccc(-n4cnnn4)cc2)CCO3)CC1,nt,-7%,nt,nt,nt,0%[9.04 µM]
Cn1cc(CN2CCC(C(=O)Nc3cccc(-c4cccc(F)c4)c3)CC2)cn1,i,?,i,21µM*,23µM*,?
COC(=O)CCC[N+](C)(C)C,nt,-11%,nt,nt,nt,-2%
O=c1[nH]c2ccccc2c2nc(-c3cccc(S(=O)(=O)N4CCCC4)c3)nn12,i,16µM*,i,10%,1%,?
COc1ccc(-n2ncc3c(N4CCN(c5cccc(C)c5)C(C)C4)ncnc32)cc1 (centres undefined),?,10µM*,21µM*,nt,nt,2.9µM*
CC1=C(C(=O)N2CCCCCC2)CC(CC(=O)NCCN2CCOCC2)C(=O)N1CCCN1CCCC1=O (centres undefined),?,1%,nt,2%,2%,-2%
COc1ccc(CSC2=CS(=O)(=O)c3ccccc3N2)cc1,23µM*,?,i,-8%,-13%,5%
CC(C)(C)OC(=O)N1CCc2onc(-c3ccccc3F)c2C1=O,i,-6%,?,1%,-3%,-11%
COc1ccccc1OCCNC(=O)c1ccco1,i,26%,i,7%,12%,-7%
COC(=O)C(CCSC)NC(=O)c1c(C)oc2ncn(CC(C)C)c(=O)c12 (centres undefined),i,13µM*,i,nt,nt,-26%
CC1CCN(CC2CCN(C(=O)Nc3ccc(Br)cc3F)CC2)CC1,i,-18%,i,nt,nt,-10%
